Among all 360,000 compounds or so, about 2,900 (0.81%) were called active.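 Rule for the calls: active = inhibition above the mean inhibition across every tested compound plus 3 SD (cut at about 22% in these data); inactive = the rest.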 This excerpt belongs to a sample that is enriched for actives.
Target: Perilipin-5 (Homo sapiens) + 1-acylglycerol-3-phosphate O-acyltransferase ABHD5 (Homo sapiens) (UniProt Q00G26+Q8WTS1)
Test: blockers of ABHD5 binding to perilipin-5 – cell lysate, split luciferase complementation, luminescence, primary screen (AID 602281);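 note: 0% = DMSO only wells and the 100% control is not disclosed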
Settings: Split G. princeps luciferase complementation, 4 h, at 4 µM, active compounds read high

Chain of Perilipin-5 (Homo sapiens) + 1-acylglycerol-3-phosphate O-acyltransferase ABHD5 (Homo sapiens) (Q00G26 whole entry, looked up): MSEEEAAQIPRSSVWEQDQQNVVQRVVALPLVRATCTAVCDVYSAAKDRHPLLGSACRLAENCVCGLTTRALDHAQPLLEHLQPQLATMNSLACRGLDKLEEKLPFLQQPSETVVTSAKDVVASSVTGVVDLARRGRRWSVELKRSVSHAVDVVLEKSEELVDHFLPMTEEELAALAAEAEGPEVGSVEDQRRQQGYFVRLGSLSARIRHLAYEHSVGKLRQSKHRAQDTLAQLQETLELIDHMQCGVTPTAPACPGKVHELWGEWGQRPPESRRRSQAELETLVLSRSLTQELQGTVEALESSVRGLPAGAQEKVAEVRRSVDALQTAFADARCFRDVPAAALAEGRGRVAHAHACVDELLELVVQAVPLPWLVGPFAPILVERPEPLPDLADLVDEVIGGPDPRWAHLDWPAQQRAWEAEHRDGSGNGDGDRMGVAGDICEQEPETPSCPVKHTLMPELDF
Chain of Perilipin-5 (Homo sapiens) + 1-acylglycerol-3-phosphate O-acyltransferase ABHD5 (Homo sapiens) (Q8WTS1 whole entry, looked up): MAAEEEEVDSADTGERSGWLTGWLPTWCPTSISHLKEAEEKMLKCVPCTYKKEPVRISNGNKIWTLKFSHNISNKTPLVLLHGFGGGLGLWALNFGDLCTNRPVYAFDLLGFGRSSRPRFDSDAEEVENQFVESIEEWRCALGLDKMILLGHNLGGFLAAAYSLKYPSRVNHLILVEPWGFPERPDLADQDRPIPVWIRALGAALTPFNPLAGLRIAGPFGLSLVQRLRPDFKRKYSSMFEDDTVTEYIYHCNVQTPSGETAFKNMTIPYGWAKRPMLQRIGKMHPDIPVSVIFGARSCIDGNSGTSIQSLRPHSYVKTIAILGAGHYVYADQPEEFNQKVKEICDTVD

Row | SMILES | inhibition
1 | c1ccc2c(c1)C(=NC1CCCCC1)NC2=NC1CCCCC1 | 10.2% (inactive)
2 | O=C1CC[C@@H](C(=O)N2CSC[C@@H]2C(=O)Nc2ccc(C(F)(F)F)cc2)N1 | -0.42% (inactive)
3 | OC(c1ccccc1)(c1ccccc1)C1CCN(CCCOc2ccccc2)CC1 | 4.12% (inactive)
4 | O=C(Nc1ccccc1N1CCCC1)c1ccc(F)c(S(=O)(=O)N2CCOCC2)c1 | -7.04% (inactive)
5 | Cc1ccn2cc(-c3nonc3C)cc2c1 | -1.69% (inactive)
6 | COCCCNC(NC(=O)c1ccc(C)cc1)C(Cl)(Cl)Cl (configuration not stated) | -2.85% (inactive)
7 | N#Cc1ccccc1S(=O)(=O)N1CCN(Cc2c(O)ccc3ccccc23)CC1 | 27.7% (active)
8 | COc1cc(/C=C(\C#N)C(=O)Nc2ccc3ccccc3c2)c([N+](=O)[O-])cc1OC | -3.38% (inactive)
9 | Cc1csc(NC(=O)C2CCN(S(=O)(=O)c3ccccc3)CC2)n1 | 2.8% (inactive)
10 | COC(=O)COc1ccc2c(c1C)O/C(=C\c1ccco1)C2=O | 14.5% (inactive)
11 | CC(C)c1nnc(NC(=O)C2CC(=O)N(CCc3ccc(F)cc3)C2)s1 (configuration not stated) | -0.4% (inactive)
12 | Cc1cccc(C(=O)Nc2ccc(C(=O)/C=C/c3cccs3)cc2)c1 | 12.6% (inactive)
13 | Nc1cccc(OCCCCCOc2cccc(N)c2)c1 | 68.8% (active)
14 | O=C1/C(=C\c2ccc([N+](=O)[O-])cc2)CS(=O)(=O)C/C1=C/c1ccc([N+](=O)[O-])cc1 | 76.2% (active)
15 | Cc1ccc(S(=O)(=O)N2CCC(C(=O)N[C@@H](C)C(=O)NCCc3ccccc3)CC2)cc1 | -6.43% (inactive)
16 | COc1cc(C)c(C)cc1S(=O)(=O)N1CCCc2ccccc21 | 3.45% (inactive)
17 | COc1ccc(CN(C)Cc2nc3cc(OC)c(OC)cc3c(=O)[nH]2)c(OC)c1 | 3.55% (inactive)
18 | COc1ccccc1CNC(=O)c1ccc(N(C)S(=O)(=O)c2ccc(C)cc2)cc1 | 4.36% (inactive)
19 | COCCNC(=O)CN(Cc1ccco1)C(=O)CCC(=O)Nc1nccs1 | 7.43% (inactive)

Row | SMILES | inhibition
20 | Cc1ccccc1CN1C[C@@H]2C[C@@H](c3cn(C)nc3-c3ccccc3)N3CCC[C@@]23C1=O | 22.1% (active)
21 | COCCNC(=O)Nc1ccc2nc(-c3ccco3)c(-c3ccco3)nc2c1 | 22.6% (active)
22 | CC(=O)Nc1ccc(NC(=O)CC2CCCC2)cc1 | 1.52% (inactive)
23 | C=CCN(c1ccc(C(N)=O)cc1)S(C)(=O)=O | 0.17% (inactive)
24 | CN1c2ccc(C=O)c3c(C=O)ccc(c23)N(C)C1(C)C | 7.33% (inactive)
25 | CN(C)c1cc(N)c2ccccc2n1 (tested in a mixture with another compound) | -3.32% (inactive)
26 | CC(C)c1ccccc1OCC(O)CN(CC(O)COc1cccc2ccccc12)C(C)C (configuration not stated) | 8.09% (inactive)
27 | COc1ccc(S(=O)(=O)N2CCCCC2)cc1NC(=O)C1CC(=O)N(c2ccc3c(c2)OCCO3)C1 (configuration not stated) | 12.7% (inactive)
28 | Cc1ccc(CSCCNC(=O)CN(c2ccc(F)cc2)S(C)(=O)=O)cc1 | -1.09% (inactive)
29 | CC1=C(C(=O)N2CCOCC2)CC(CC(=O)NCc2ccco2)C(=O)N1Cc1ccc(F)cc1 (configuration not stated) | 5.09% (inactive)
30 | COc1cccc(N2CC(NS(=O)(=O)c3cccs3)CC2=O)c1 (configuration not stated) | 0.8% (inactive)
31 | Cc1cc(SCC(=O)NCCN2C(=O)CSC2=O)nc2ccccc12 | 1.93% (inactive)
32 | CS(=O)(=O)N1CCCCC1c1cc(C(=O)NCc2ccccc2)no1 (configuration not stated) | -1.92% (inactive)
33 | COc1cc(C2/C(=C(\O)c3ccc4c(c3)CC(C)O4)C(=O)C(=O)N2Cc2ccco2)ccc1O (configuration not stated) | 11.1% (inactive)
34 | CC1(C(=O)O)CCN1C(=O)/C=C/c1ccccc1 (configuration not stated) | -1.15% (inactive)
35 | C=CCNC(=S)/N=c1/ccccn1Cc1ccccc1 | -6.7% (inactive)
36 | N#Cc1ccc(C(=O)OCC(=O)NC(=O)NC2CCCCC2)cc1 | -1.6% (inactive)
37 | C=CCNCCCCOc1ccccc1 | -2.87% (inactive)
38 | Cn1cc(S(=O)(=O)N2CCN(c3ccc(F)cc3)CC2)c(=O)n(C)c1=O | 2.58% (inactive)

Row | SMILES | inhibition
39 | COc1ccc(C(C[N+](=O)[O-])n2nc(C)cc2C)cc1 (configuration not stated) | 54.3% (active)
40 | Cc1ccc(-c2c(N)nc3ncccn23)cc1 | -3.59% (inactive)
41 | COC(=O)c1cnn2c(C(F)(F)F)cc(-c3ccco3)nc12 | 32.2% (active)
42 | COc1ccc(N/C=C(\C2OC(=O)c3ccccc32)[N+](=O)[O-])cc1 (configuration not stated) | 42.9% (active)
43 | O=C(N/N=C/C=C/c1ccco1)c1cccs1 | 36.5% (active)
44 | CN(CC1CCCN(CCc2cccc(C(F)(F)F)c2)C1)C(=O)c1ccc2nc[nH]c2c1 (configuration not stated) | -0.06% (inactive)
45 | COc1ccc(/C(O)=C2\C(=O)C(=O)N(Cc3ccco3)C2c2ccc(OC)cc2OC)cc1 (configuration not stated) | 28.9% (active)
46 | Cc1cc2c(c(=O)n1C)C(C(C)C)C(C#N)=C(N)O2 (configuration not stated) | 1.5% (inactive)
47 | CC(C)(O)C#Cc1ccc(CN2CCC(CO)(CCc3ccccc3)CC2)cc1 | -5.13% (inactive)
48 | C/C(=N\NS(=O)(=O)c1ccc(Cl)cc1)c1ccc(NC(=O)c2ccco2)cc1 | -4.17% (inactive)
49 | Cc1ccc(CS(=O)(=O)CCC(=O)NC2CC2)cc1 | 0.91% (inactive)
50 | CCOCCCNC(=O)c1ccc(CS(=O)(=O)c2cccc(C(F)(F)F)c2)o1 | 9.27% (inactive)
51 | CCN(CCCNC(=O)CCn1c(=O)[nH]c2ccsc2c1=O)c1ccccc1 | -1.79% (inactive)
52 | COc1ccc([N+](=O)[O-])cc1N(CC(=O)Nc1ccccc1C(=O)N1CCOCC1)S(C)(=O)=O | -1.59% (inactive)
53 | Cc1[nH]c(C)c(S(=O)(=O)N2CCN(c3cccc(C(F)(F)F)c3)CC2)c1C(=O)N1CCCCC1 | -3.87% (inactive)
54 | Cc1nc([N+](=O)[O-])nn1C12CC3CC(CC(Br)(C3)C1)C2 | -11.4% (inactive)
55 | O=C(OCc1cc(Cl)ccc1OC(F)F)c1cccnc1 | 4.48% (inactive)
56 | CCCn1c(N)c(N(CCOC)C(=O)C2CCCC2)c(=O)[nH]c1=O | -0.19% (inactive)
57 | O=C(c1cccc(F)c1)N1CCC(O)(c2cccnc2)CC1 | 0.25% (inactive)

From PubChem BioAssay AID602281 (The Scripps Research Institute Molecular Screening Center, 2012)
